From PubChem BioAssay (EPA / NIEHS)
Values joined by “and” are separate entries in the source; they are usually repeats but may differ in a detail not shown here. Identical values can stand only once. Results filed as inconclusive are left out. Some compounds were tested as several samples or in several runs, with calls that do not always agree. Active and inactive are the calls of the source. The calls were made as follows, unless noted: active = hit-call score of the fitted dose curve at least 0.9, where 1 is the maximum; inactive = score below 0.9.

What was measured:
[1] = target: Nuclear respiratory factor 1 (Homo sapiens) (UniProt Q16656); test: ATG_NRF1_CIS: Attagene CIS-FACTORIAL HepG2 Assay for human Nuclear Respiratory Factor 1 (NRF1) Orphan Gene (AID 2282987); settings: HepG2 NRF1 cis-element reporter, Attagene multiplex; actives raise or lower the signal
Chain of Nuclear respiratory factor 1 (Homo sapiens) (Q16656 whole entry, looked up, the tested form may be a part): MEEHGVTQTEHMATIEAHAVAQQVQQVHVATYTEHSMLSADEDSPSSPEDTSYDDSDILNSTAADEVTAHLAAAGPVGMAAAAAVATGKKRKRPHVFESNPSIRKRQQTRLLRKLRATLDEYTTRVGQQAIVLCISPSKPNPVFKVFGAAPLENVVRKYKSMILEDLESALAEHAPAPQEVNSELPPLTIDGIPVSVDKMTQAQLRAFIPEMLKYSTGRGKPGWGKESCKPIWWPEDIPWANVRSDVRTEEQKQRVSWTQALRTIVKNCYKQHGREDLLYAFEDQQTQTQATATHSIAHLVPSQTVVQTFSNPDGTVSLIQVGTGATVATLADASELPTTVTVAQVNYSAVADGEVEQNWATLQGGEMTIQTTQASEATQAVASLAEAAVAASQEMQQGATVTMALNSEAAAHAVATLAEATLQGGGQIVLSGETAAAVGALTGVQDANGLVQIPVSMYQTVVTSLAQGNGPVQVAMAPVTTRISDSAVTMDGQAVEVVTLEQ
Summary of the method: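 Fluorescence intensity of labelled reporter cDNA fragments, resolved by capillary electrophoresis, served as readout for NRF1 cis-element activity. Transiently transfected HepG2 cells were dosed for 24 hours; activity in either direction was fitted against DMSO negative control.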

[2] = ATG_NFI_CIS: Attagene CIS-FACTORIAL HepG2 Assay for human Nuclear Factor I (NFI) (AID 2282989); settings: HepG2 cis-regulatory reporter, NFI response element transcription; actives raise or lower the signal
Summary of the method: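 Reporter transcription driven by endogenous transcription factors in HepG2 cells; 24 h treatment. Quantitation by labelled RT-PCR fragments on capillary electrophoresis, gain- or loss-of-signal relative to DMSO.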

[3] = target: Myc proto-oncogene protein (Homo sapiens) (UniProt P01106); test: ATG_Myc_CIS: Attagene CIS-FACTORIAL HepG2 Assay for human Myelocytomatosis (Myc) Proto-Oncogene Transcription Factor (AID 2282990); settings: HepG2, Attagene cis-reporter transcription factor activity; actives raise or lower the signal
Chain of Myc proto-oncogene protein (Homo sapiens) (P01106 whole entry, looked up): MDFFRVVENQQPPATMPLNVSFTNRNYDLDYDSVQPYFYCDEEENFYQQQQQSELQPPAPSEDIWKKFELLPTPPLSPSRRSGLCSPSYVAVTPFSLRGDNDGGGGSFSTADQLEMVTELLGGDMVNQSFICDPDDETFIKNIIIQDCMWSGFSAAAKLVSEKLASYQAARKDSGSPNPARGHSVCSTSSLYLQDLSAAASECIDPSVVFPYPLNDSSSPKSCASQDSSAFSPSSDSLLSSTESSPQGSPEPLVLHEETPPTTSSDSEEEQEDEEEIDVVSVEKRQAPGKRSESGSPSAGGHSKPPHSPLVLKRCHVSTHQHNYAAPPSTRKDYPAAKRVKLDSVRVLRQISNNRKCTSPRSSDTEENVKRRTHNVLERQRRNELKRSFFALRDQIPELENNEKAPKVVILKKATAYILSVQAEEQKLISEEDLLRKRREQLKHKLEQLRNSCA
Summary of the method: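 HepG2 cells transiently transfected with multiple cis-promoter-driven reporter transcription units, so endogenous TF activity is read. After 24 h compound exposure, reporter mRNA was quantified by RT-PCR, 6-FAM labelling, HpaI digestion and capillary electrophoresis; bidirectional fit versus DMSO.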

[4] = ATG_NF_kB_CIS: Attagene CIS-FACTORIAL HepG2 Assay for human Nuclear Factor Kappa B (NF-kB) (AID 2282991); settings: HepG2 Attagene cis-factorial NF-kB reporter mRNA; actives raise or lower the signal
Summary of the method: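 Endogenous transcription factor activity in HepG2 was captured via cis-regulated reporter constructs; after 24 h dosing, reporter mRNA was reverse-transcribed, amplified, fluorescently labelled and sized by capillary electrophoresis, with activity fitted bidirectionally relative to DMSO.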

[5] = ATG_NRF2_ARE_CIS: Attagene CIS-FACTORIAL HepG2 Assay for human Nuclear Factor Erythroid 2 Related Factor 2 (NFR2) response to Antioxidant Response Elements (ARE) (AID 2282992); settings: HepG2 Attagene ARE/NRF2 reporter, transcription factor activity; actives raise or lower the signal;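 as to AC50: reporter mRNA level measured by RT-PCR and capillary electrophoresis fluorescence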
Summary of the method: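 Readout: reporter mRNA quantified by RT-PCR plus FAM-labelled primer extension, HpaI digestion and capillary electrophoresis, 24 h after dosing transfected HepG2 cells. Gain or loss of signal is fitted bidirectionally against DMSO baseline.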

[6] = ATG_Oct_MLP_CIS: Attagene CIS-FACTORIAL HepG2 Assay for human Octamer-Binding Transcription Factor (Oct) (AID 2282993); settings: HepG2 Attagene cis-factorial Oct reporter, mRNA; actives raise or lower the signal
Summary of the method: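 Transfected HepG2 cells, 24 h treatment. Reporter mRNA quantified by RT-PCR–capillary electrophoresis; bidirectional fitting against DMSO.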

[7] = target: Cellular tumor antigen p53 (Homo sapiens) (UniProt P04637); test: ATG_p53_CIS: Attagene CIS-FACTORIAL HepG2 Assay for human p53 Transcription Factor (AID 2282994); settings: HepG2 p53 cis-element reporter, Attagene mRNA; actives raise or lower the signal
Chain of Cellular tumor antigen p53 (Homo sapiens) (P04637 whole entry, looked up): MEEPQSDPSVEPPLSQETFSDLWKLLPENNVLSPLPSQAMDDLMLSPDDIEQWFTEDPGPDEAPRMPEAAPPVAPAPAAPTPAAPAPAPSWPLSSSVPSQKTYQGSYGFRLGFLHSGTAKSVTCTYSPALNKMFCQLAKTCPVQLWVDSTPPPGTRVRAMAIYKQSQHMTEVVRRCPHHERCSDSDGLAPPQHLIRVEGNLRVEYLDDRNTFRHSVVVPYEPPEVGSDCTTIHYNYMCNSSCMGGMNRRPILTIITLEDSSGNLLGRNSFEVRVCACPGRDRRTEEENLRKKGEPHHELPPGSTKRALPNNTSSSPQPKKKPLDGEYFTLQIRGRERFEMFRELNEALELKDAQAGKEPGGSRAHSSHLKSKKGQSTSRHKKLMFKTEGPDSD
Summary of the method: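 Read-out: reporter mRNA by RT-PCR plus capillary electrophoresis with fluorescence detection. Human HepG2 liver cells carried transfected multi-reporter cis-element constructs, dosed 24 h. Gain or loss of signal fitted bidirectionally against DMSO control.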

[8] = target: human Peroxisome Proliferator-activated Receptor delta (PPARd), PPARD (gene 5467) (UniProt Q03181); test: ATG_PPARd_TRANS: Attagene TRANS-FACTORIAL HepG2 Assay for human Peroxisome Proliferator-activated Receptor delta (PPARd) (AID 2283002; active = hit-call score of the fitted dose curve at least 0.9, where 1 is the maximum)
Chain of human Peroxisome Proliferator-activated Receptor delta (PPARd), PPARD (gene 5467) (Q03181 whole entry, looked up, the tested form may be a part): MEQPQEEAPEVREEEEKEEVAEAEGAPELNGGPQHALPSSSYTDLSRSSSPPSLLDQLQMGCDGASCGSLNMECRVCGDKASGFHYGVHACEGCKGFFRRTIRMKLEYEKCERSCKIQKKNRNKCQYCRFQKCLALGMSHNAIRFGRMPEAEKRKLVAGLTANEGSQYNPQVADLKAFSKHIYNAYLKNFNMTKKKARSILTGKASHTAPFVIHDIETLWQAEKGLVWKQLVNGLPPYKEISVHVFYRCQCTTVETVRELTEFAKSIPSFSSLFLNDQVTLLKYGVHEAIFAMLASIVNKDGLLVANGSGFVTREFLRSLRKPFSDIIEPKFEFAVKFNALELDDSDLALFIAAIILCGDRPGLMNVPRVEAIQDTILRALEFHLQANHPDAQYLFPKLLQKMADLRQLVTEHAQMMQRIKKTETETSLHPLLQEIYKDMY
Summary of the method: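 HepG2 cells transiently transfected with multiplexed GAL4-UAS reporter units and exogenous chimeric NR-Gal4 proteins; 24 h compound exposure. Reporter mRNA measured by RT-PCR, 6-FAM labelling, HpaI digestion and capillary electrophoresis; gain of signal versus DMSO.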

[9] = target: human Retinoic Acid Receptor beta (RARb), RARB (gene 5915) (UniProt P10826); test: ATG_RARb_TRANS: Attagene TRANS-FACTORIAL HepG2 Assay for human Retinoic Acid Receptor beta (AID 2283004; active = hit-call score of the fitted dose curve at least 0.9, where 1 is the maximum)
Chain of human Retinoic Acid Receptor beta (RARb), RARB (gene 5915) (P10826 whole entry, looked up, the tested form may be a part): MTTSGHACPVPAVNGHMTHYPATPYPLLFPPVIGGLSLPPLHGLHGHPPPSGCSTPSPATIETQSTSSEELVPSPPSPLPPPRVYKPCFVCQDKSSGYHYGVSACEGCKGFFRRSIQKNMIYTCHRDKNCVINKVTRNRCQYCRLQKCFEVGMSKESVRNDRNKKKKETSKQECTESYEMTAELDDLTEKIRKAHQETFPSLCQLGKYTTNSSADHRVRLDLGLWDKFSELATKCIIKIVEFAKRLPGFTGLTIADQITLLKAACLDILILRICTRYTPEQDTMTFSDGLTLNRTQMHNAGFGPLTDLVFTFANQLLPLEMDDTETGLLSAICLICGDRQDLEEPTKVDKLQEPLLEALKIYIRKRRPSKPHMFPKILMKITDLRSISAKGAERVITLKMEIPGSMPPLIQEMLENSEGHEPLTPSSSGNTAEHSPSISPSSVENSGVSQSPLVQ
Summary of the method: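 HepG2 cells were transiently transfected with GAL4-UAS reporter units that report activity of exogenous chimeric NR-Gal4 proteins, then exposed to compound for 24 h. Reporter mRNA was quantified by RT-PCR with capillary electrophoresis fluorescence, as gain of signal over DMSO.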

[10] = target: Nuclear receptor subfamily 1 group I member 2 (Homo sapiens) (UniProt O75469); test: ATG_PXR_TRANS: Attagene TRANS-FACTORIAL HepG2 Assay for human Pregnane X Receptor (PXR) (AID 2283008; active = hit-call score of the fitted dose curve at least 0.9, where 1 is the maximum)
Chain of Nuclear receptor subfamily 1 group I member 2 (Homo sapiens) (O75469 whole entry, looked up, the tested form may be a part): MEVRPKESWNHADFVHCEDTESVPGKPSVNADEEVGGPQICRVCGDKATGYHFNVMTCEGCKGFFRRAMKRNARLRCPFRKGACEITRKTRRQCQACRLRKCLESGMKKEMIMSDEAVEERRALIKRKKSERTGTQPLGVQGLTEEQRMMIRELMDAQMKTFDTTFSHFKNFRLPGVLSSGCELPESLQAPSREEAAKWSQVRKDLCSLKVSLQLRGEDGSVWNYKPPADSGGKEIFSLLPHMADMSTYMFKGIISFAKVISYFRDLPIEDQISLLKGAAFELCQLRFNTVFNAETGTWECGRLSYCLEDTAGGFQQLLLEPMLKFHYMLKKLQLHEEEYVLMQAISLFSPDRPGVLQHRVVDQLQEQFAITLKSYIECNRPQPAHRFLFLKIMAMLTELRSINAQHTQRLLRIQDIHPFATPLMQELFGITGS
Summary of the method: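 Trans-factorial format: exogenous NR-Gal4 fusion activity, not endogenous factor, in transfected human HepG2 liver cells. After 24 h dosing, RNA isolated, reverse-transcribed, amplified and resolved by capillary electrophoresis; induction scored versus DMSO.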

[11] = target: human Peroxisome Proliferator-activated Receptor alpha (PPARa), PPARA (gene 5465) (UniProt Q07869); test: ATG_PPARa_TRANS: Attagene TRANS-FACTORIAL HepG2 Assay for human Peroxisome Proliferator-activated Receptor alpha (PPARa) (AID 2283001; active = hit-call score of the fitted dose curve at least 0.9, where 1 is the maximum)
Chain of human Peroxisome Proliferator-activated Receptor alpha (PPARa), PPARA (gene 5465) (Q07869 whole entry, looked up): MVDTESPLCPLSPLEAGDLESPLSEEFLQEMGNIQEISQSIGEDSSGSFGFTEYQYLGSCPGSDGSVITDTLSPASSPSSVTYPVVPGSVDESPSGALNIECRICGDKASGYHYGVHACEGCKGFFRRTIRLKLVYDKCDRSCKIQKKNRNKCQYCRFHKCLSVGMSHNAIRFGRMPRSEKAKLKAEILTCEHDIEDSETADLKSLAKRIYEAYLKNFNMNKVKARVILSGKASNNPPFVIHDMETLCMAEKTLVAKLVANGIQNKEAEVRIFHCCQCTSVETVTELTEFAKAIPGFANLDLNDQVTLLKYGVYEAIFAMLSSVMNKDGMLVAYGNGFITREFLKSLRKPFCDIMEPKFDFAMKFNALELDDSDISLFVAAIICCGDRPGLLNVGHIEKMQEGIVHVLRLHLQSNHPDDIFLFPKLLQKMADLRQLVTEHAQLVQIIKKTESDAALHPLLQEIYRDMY
Summary of the method: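 Cells (HepG2) are transfected with multiple reporter transcription units, exposed to chemical for 24 h, then total RNA is reverse-transcribed and amplified. Labelled products are quantified by capillary electrophoresis; induction is referenced to DMSO.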

[12] = BSK_3C_TissueFactor: BioMAP Diversity Plus: 3C Assay for Tissue Factor Biomarker Activity (AID 2282997); settings: BioMAP 3C HUVEC, tissue factor biomarker readout; actives raise or lower the signal
Summary of the method: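 Tissue Factor measured by ELISA, 24 h after treatment of primary HUVEC in the BioMAP 3C setting.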

[13] = BSK_3C_uPAR: BioMAP Diversity Plus: 3C Assay for Urokinase-type plasminogen activator receptor (uPAR) Biomarker Activity (AID 2282998); settings: BioMAP 3C HUVEC, uPAR biomarker ELISA; actives raise or lower the signal
Summary of the method: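 Readout: ELISA for surface uPAR. System: human umbilical vein endothelial primary cells, 24 h after chemical exposure. Analysis: bidirectional fit, DMSO baseline.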

[14] = BSK_4H_Eotaxin3: BioMAP Diversity Plus: 4H Assay for Eotaxin 3 Biomarker Activity (AID 2283000); settings: primary human endothelial cells (HUVEC); actives raise or lower the signal
Summary of the method: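 Eotaxin-3 (CCL26) levels were measured by ELISA in HUVEC primary cultures 24 h post-dosing. Gain or loss of signal was fitted in both directions, with DMSO serving as baseline and negative control.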

[15] = read-out: Intercellular Adhesion Molecule 1 (ICAM1), ICAM1 (gene 3383); test: BSK_3C_ICAM1: BioMAP Diversity Plus: 3C Assay for Intercellular Adhesion Molecule 1 (ICAM1) Biomarker Activity (AID 2283003); settings: primary human endothelial cells (HUVEC); actives raise or lower the signal
Summary of the method: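 Chemicals are dosed onto primary human umbilical vein endothelium (3C system). After 24 h, ICAM-1 is measured by ELISA, and responses are fitted bidirectionally relative to DMSO.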

[16] = BSK_3C_Proliferation: Cell Proliferation Assessment in the BioMAP Diversity Plus: 3C Assay (AID 2283006); settings: primary human endothelial cells (HUVEC);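 as to AC50: potency may reflect either rise or fall in cell number versus DMSO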
Summary of the method: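 Cells (human umbilical vein endothelial, sub-confluent) receive test chemical; after 48 h they are fixed in 10% trichloroacetic acid, stained with 0.1% SRB and read at 560 nm. Activity is referenced to DMSO, fitting increases and decreases.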

[17] = target: Peroxisome proliferator-activated receptor gamma (Homo sapiens) (UniProt P37231); test: ATG_PPARg_TRANS: Attagene TRANS-FACTORIAL HepG2 Assay for human Peroxisome Proliferator-activated Receptor-gamma (PPARg) (AID 2283007; active = hit-call score of the fitted dose curve at least 0.9, where 1 is the maximum)
Chain of Peroxisome proliferator-activated receptor gamma (Homo sapiens) (P37231 whole entry, looked up, the tested form may be a part): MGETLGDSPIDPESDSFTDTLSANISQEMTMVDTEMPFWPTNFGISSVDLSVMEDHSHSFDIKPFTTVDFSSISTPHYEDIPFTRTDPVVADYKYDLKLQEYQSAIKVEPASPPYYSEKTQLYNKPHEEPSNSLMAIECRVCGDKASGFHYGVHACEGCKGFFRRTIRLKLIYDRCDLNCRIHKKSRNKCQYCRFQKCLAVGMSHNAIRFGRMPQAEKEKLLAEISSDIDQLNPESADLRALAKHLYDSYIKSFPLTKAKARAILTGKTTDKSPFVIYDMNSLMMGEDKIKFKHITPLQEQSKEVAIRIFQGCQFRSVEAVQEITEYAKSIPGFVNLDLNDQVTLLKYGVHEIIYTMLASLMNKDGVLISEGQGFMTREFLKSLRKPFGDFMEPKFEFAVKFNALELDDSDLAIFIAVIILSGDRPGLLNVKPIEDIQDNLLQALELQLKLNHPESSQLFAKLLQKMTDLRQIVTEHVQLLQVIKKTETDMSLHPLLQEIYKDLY
Summary of the method: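 A TRANS-format multiplexed reporter assay measures activity of an exogenous chimeric NR-Gal4 protein in HepG2 cells. After 24 h of chemical exposure, reporter transcripts are amplified, fluorescently labelled and sized by capillary electrophoresis, with gain of signal scored against DMSO.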

[18] = target: Retinoic acid receptor alpha (Homo sapiens) (UniProt P10276); test: ATG_RARa_TRANS: Attagene TRANS-FACTORIAL HepG2 Assay for human Retinoic Acid Receptor alpha (RARa) (AID 2283005; active = hit-call score of the fitted dose curve at least 0.9, where 1 is the maximum)
Chain of Retinoic acid receptor alpha (Homo sapiens) (P10276 whole entry, looked up, the tested form may be a part): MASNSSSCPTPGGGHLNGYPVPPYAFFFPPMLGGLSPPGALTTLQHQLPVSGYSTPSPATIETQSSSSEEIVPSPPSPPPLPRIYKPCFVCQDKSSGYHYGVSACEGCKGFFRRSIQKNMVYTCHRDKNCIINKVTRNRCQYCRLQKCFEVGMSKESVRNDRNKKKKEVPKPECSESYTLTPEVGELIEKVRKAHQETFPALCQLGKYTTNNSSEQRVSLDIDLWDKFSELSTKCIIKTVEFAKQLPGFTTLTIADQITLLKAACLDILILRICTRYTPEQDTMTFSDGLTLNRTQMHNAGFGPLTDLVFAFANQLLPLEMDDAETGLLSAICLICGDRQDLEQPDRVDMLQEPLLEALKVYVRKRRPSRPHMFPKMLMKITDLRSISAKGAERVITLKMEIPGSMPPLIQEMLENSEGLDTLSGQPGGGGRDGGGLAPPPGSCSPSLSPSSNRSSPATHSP
Summary of the method: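 HepG2 cells transiently transfected with multiple reporter units expressing chimeric RARα-GAL4 fusion, with GAL4-UAS-driven reporters. After 24 h compound exposure, reporter mRNA induction quantified by RT-PCR and capillary electrophoresis with fluorescent labeling; gain-of-signal fitted relative to DMSO control.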

[19] = BSK_3C_VCAM1: BioMAP Diversity Plus: 3C Assay for Vascular cell adhesion molecule 1 (VCAM1) Biomarker Activity (AID 2282999); settings: BioMAP 3C HUVEC, VCAM1 ELISA, cytokine-stimulated; actives raise or lower the signal
Summary of the method: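 Vascular primary endothelium (human umbilical vein) was exposed to chemicals and assayed 24 h later. VCAM-1 levels came from ELISA, with DMSO serving as baseline for bidirectional fitting.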

Measured: AC50

OCC1CCCO1 (centres undefined)
inactive: [1] | [2] | [3] | [4] | [5] | [6] | [7] | [8] | [9] | [10]

CC(C)C(=O)OCc1ccccc1
inactive: [1] | [2] | [3] | [4] | [5] | [6] | [7] | [11]

CCN(CC)c1ccc(C=O)c(O)c1
active: [7] 70.5 µM | [17] 15.3 µM
not listed: [8] | [9] | [11] | [18] | [19]
inactive: all other assays above

Cc1ccc2c(c1)OCC(=O)CO2
inactive: [1] | [3] | [4] | [5] | [6] | [7] | [11] | [8] | [17] | [10]

CC(=O)C=O
inactive: [1] | [3] | [4] | [5] | [6] | [7] | [11] | [18] | [10]

Brc1ccccn1
inactive: [1] | [3] | [4] | [5] | [6] | [7] | [9] | [10]

O=C(O)C(F)(F)C(F)(F)C(F)(F)C(=O)O
not listed: [2] | [8] | [9] | [10] | [17] | [18]
inactive: all other assays above

Cc1cc(C)c(O)c(C(C)(C)C)c1
active: [5] 52.2 µM | [12] 26.9 µM | [13] 29.2 µM | [19] 31.6 µM | [14] 30.4 µM | [15] 30.4 µM | [16] 20 µM | [10] 16.2 µM
not listed: [2] | [9] | [18]
inactive: all other assays above

OCC(O)CC(F)(F)C(F)(F)C(F)(F)C(F)(F)C(F)(F)C(F)(F)C(F)(F)C(F)(F)F (centres undefined)
not listed: [2] | [17]
inactive: all other assays above

O=C(c1ccccc1)c1ccc(O)cc1O
active: [5] 66.8 µM
not listed: [2] | [8] | [17] | [18]
inactive: all other assays above

CN(N=O)C(=O)N[C@@H]1[C@@H](O)[C@H](O)[C@@H](CO)O[C@@H]1O
inactive: [1] | [2] | [3] | [5] | [6] | [7] | [11] | [8] | [10]

CC(=O)c1ccccc1N
inactive: [1] | [3] | [4] | [5] | [6] | [7] | [11] | [8] | [10]

C=CCOC(=O)CC(C)C
inactive: [2] | [3] | [4] | [5] | [6] | [7]

CCCC(=O)OCC(COC(=O)CCC)OC(=O)CCC
active: [4] 44.7 µM | [7] 89.1 µM
inactive: [2] | [3] | [5] | [6]

CCN=c1cc2oc3cc(NCC)c(C)cc3c(-c3ccccc3C(=O)OCC)c-2cc1C
inactive: [1] | [3] | [4] | [8] | [9] | [10]
active: [5] 0.132 µM | [6] 7.4 µM | [7] 1.56 µM

NCC(F)(F)C(F)(F)C(F)(F)C(F)(F)C(F)(F)C(F)(F)F
not listed: [2] | [19]
inactive: all other assays above

Cc1ccc([N+](=O)[O-])c(C)c1
inactive: [1] | [2] | [3] | [5] | [6] | [7] | [11] | [8] | [17] | [10]

OCC(F)(F)C(F)(F)C(F)(F)C(F)(F)C(F)(F)C(F)(F)C(F)(F)C(F)(F)CO
inactive: [1] | [3] | [4] | [5] | [6] | [7] | [12] | [13] | [19] | [14] | [8] | [15]
active: [13] 7.66 µM | [14] 38 µM | [16] 30 µM and 44.6 µM | [10] 14.4 µM

O=C1c2c(O)ccc(Nc3ccc(CCO)cc3)c2C(=O)c2c([N+](=O)[O-])ccc(O)c21
active: [5] 6.59 µM | [12] 0.7 µM | [13] 4.7 µM | [14] 9.19 µM | [15] 20 µM | [16] 20 µM | [17] 13 µM | [10] 6.55 µM
not listed: [4] | [19]
inactive: all other assays above

OCCCCl
inactive: [1] | [3] | [4] | [5] | [6] | [7] | [8] | [9] | [18] | [10]
